HP1b binding inh: inhibitors of HP1-beta chromodomain binding to methylated histone tails; AID 540317; P83916; AlphaScreen HP1-beta / biotin-H3K9me3 peptide binding; Potency, µM (highest dose often 114 µM), for inactives: top-dose activity change, negative = inhibition, most hits filed as inhibitors; hit rate 0.56% among 390,000; also: potency is read from the fitted curve at half-maximal effect; nearly all actives have a fitted effect of over 70% in size
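HP1-beta protein (50 nM final) preincubated 30 min at room temperature with biotinylated H3(1-18)K9me3 peptide (50 nM) in PBS pH 7.4, 0.01% Tween-20, then compound added for 30 min. AlphaScreen streptavidin donor/nickel chelate acceptor beads (10 ug/mL final), 30 min dark, luminescence read.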
JMJD2A Tudor: blocks the human JMJD2A Tudor domain; O75164; Potency, µM (series often up to 114 µM), inactives show at the highest dose activity change, negative = inhibition, usual class: inhibitors; AlphaScreen JMJD2A-Tudor / H3K4me3 peptide binding; hit rate 4.4% among 390,000; AID 504339; also: potency is read from the fitted curve at half-maximal effect; % is scaled to controls: 0 for no effect and ±100 for the full control effect; nearly all actives have a fitted effect of over 50% in size
Target sequence (O75164 whole entry, looked up, the tested form may be a part): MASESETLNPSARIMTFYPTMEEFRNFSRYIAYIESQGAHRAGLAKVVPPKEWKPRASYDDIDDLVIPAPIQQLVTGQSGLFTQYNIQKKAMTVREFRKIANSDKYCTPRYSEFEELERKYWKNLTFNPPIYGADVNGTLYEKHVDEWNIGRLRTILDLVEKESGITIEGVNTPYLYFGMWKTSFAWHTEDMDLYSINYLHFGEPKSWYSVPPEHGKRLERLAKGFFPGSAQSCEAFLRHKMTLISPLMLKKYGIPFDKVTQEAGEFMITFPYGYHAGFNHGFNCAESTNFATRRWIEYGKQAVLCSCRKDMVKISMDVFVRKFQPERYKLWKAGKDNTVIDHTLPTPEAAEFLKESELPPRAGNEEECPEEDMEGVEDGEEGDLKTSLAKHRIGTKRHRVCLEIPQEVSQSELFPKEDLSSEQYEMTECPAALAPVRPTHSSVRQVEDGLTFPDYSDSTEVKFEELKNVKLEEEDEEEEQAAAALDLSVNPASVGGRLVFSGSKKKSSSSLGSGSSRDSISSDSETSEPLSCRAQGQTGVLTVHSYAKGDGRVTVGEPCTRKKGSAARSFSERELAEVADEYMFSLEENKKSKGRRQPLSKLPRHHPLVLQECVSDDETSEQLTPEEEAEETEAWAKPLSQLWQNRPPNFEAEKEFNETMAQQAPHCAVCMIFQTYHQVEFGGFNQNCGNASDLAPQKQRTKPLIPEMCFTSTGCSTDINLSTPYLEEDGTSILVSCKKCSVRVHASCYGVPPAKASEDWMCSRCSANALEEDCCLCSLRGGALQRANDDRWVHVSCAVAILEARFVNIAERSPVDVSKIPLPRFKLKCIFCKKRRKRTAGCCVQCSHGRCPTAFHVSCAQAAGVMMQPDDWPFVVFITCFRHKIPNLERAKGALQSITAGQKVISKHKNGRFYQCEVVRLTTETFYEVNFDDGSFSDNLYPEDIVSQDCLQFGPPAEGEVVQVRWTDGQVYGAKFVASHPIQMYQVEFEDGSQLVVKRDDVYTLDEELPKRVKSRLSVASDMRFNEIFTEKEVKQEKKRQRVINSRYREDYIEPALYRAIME
BAZ2B inh: inhibitors of human BAZ2B bromodomain | hit rate 4.4% among 360,000 | AID 504333 | Potency, µM (top dose mostly 114 µM), inactives show top-dose activity change, negative = inhibition, usual class: inhibitors | AlphaScreen BAZ2B-H3K14Ac peptide displacement | Q9UIF8; also: potency is read from the fitted curve at half-maximal effect; % is scaled to controls: 0 for no effect and ±100 for the full control effect; nearly all actives have a fitted effect of over 60% in size
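BAZ2B (50 nM) with biotin-H3(5-23)K14Ac peptide (50 nM) in PBS pH 7.4, 0.01% Tween-20, preformed 30 min, then compound 30 min at room temperature; top concentration 110uM. AlphaScreen streptavidin donor/nickel chelate acceptor beads (10 ug/mL final), 20 min dark, signal read.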
PI5P4Ka inh: inhibitors of human PI5P4K alpha; P48426; PI5P4Kalpha enzyme, ADP-Glo luminescence, 60 min; active compounds read low; max response, %; hit rate 1.2% among 330,000; AID 652105; active = max response of -50% or lower; inconclusive = between -30% and -50%; inactive = -30% or higher; also: value at the top dose of about 77 µM; % is scaled to controls: 0 for no effect and ±100 for the full control effect
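ADP-Glo luminescence end-point read after a 60 min room-temperature kinase reaction of PI5P4Kalpha plus substrate, initiated with ATP at 5 microM final. Buffer: 0.038 M HEPES pH 7.4, EGTA, 0.1% CHAPS, 5% DMSO.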
G9a inh: G9a (human) methyltransferase inhibition. Q96KQ7. G9a H3K9 monomethylation, AlphaScreen, 2 h. Potency, µM (series often up to 102 µM), without a hit: at the highest dose activity, negative = inhibition, actives largely listed as inhibitors. hit rate 8.8% among 350,000. AID 504332; also: potency is read from the fitted curve at half-maximal effect; % is scaled to controls: 0 for no effect and ±100 for the full control effect; nearly all actives have a fitted effect of over 75% in size
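AlphaScreen detection with an anti-monomethyl H3K9 antibody quantified product after a 2 h room-temperature reaction containing 500 nM biotinylated H3K9 peptide, 20 µM SAM and 20 nM enzyme, which had been preincubated 15 min with compound.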
L3MBTL1 block: inhibitors of human L3MBTL1; Potency, µM (doses to about 57.1 µM), for inactives: at the top dose activity, negative = inhibition, most hits filed as inhibitors; hit rate 0.66% among 230,000; AlphaScreen L3MBTL1–H3K9me1 peptide binding; AID 485360; also: potency is read from the fitted curve at half-maximal effect; % is scaled to controls: 0 for no effect and ±100 for the full control effect; nearly all actives have a fitted effect of over 60% in size
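Read-out is AlphaScreen signal from streptavidin donor and nickel chelate acceptor beads (10 ug/mL final each) bridging L3MBTL1 (50 nM) and biotinylated K9-monomethylated H3(1-15) peptide (75 nM), after 30 min compound exposure at room temperature.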
* hit, by the source's call; [ ] = another dose, or the depositor's remark. Rows were chosen to be rich in hits. Some 11% of all compounds tested hit in one or more screens of this group. Unless noted, calls follow the shape of the dose curve; as a rule, active = well fitted inhibition curve with a large enough effect; inconclusive = small, poorly fitted or top-dose-only effect; inactive = no such curve, though single readings can be large or run the other way.

COc1ccccc1-c1c(C)nn2c(N3CCN(c4cccc(Cl)c4)CC3)cc(C)nc12 was read as HP1b binding inh 12%, JMJD2A Tudor -4%, BAZ2B inh 11% and G9a inh 11%[59 µM].
CN=c1scc(C)n1/N=C/c1ccc(O)cc1 was read as HP1b binding inh -1%, JMJD2A Tudor -25%, BAZ2B inh inconclusive, PI5P4Ka inh -18 and G9a inh inconclusive.
For CCCNCC(=O)Nc1cccc(S(=O)(=O)NC2=NCCCCC2)c1 the results were HP1b binding inh inconclusive, JMJD2A Tudor 1µM*, PI5P4Ka inh -9 and L3MBTL1 block -4%.
Screening Cc1ccccc1-n1c(=O)c2c3c(sc2n2cnnc12)CCCC3 returned HP1b binding inh 41%, JMJD2A Tudor -1%, BAZ2B inh -2% and G9a inh -7%[59 µM].
For COc1ccc(C(=O)N(Cc2cc(OC)c(OC)c(OC)c2)CC2CCCO2)cc1 (stereo not given) the results were HP1b binding inh 13%, JMJD2A Tudor -8%, BAZ2B inh -6% and G9a inh -1%[59 µM].
Screening Cc1ccccc1C(=O)Nc1ccccc1N1CCCCC1 returned HP1b binding inh 154%, JMJD2A Tudor 71%, BAZ2B inh 61%, PI5P4Ka inh 8, G9a inh 277% and L3MBTL1 block 73%.
Screening Nc1c(S(=O)(=O)O)cc(Nc2ccc(Nc3nc(Cl)nc(Nc4ccc(S(=O)(=O)O)cc4)n3)c(S(=O)(=O)O)c2)c2c1C(=O)c1ccccc1C2=O returned G9a inh 1µM*.
`CCNC(=S)NS(=O)(=O)c1ccc(CC)cc1` gave HP1b binding inh -3%, JMJD2A Tudor 25µM*, BAZ2B inh -4%, G9a inh 28µM* and L3MBTL1 block 5%.
For CCOc1ccc(Cl)cc1C(c1c(C)[nH][nH]c1=O)c1c(C)[nH][nH]c1=O the results were HP1b binding inh 24%, JMJD2A Tudor -23%, BAZ2B inh -12%, PI5P4Ka inh 1, G9a inh -13% and L3MBTL1 block -5%.
For CC(=O)Nc1ccc(NC(=S)NC(=O)/C=C/c2ccco2)cc1 the results were HP1b binding inh 7%, JMJD2A Tudor inconclusive, BAZ2B inh inconclusive, PI5P4Ka inh -64*, G9a inh 2%[0.501 µM] and L3MBTL1 block 2%[2.29 µM].
`Cc1csc(Nc2ccc(Cl)cc2)n1` gave HP1b binding inh 4%, JMJD2A Tudor -16%, BAZ2B inh inconclusive, PI5P4Ka inh 0, G9a inh 45µM* and L3MBTL1 block -16%.
`S=C(c1cn(Cc2ccccc2)c2ccccc12)N1CCOCC1` gave HP1b binding inh -13%, JMJD2A Tudor inconclusive, BAZ2B inh inconclusive, PI5P4Ka inh 2 and G9a inh 25µM*.
Screening COc1ccc(N2CCN(C(c3ccccc3OC)c3nnnn3C3CCCC3)CC2)cc1 (stereo not given) returned HP1b binding inh inconclusive, JMJD2A Tudor 56µM*, BAZ2B inh 45µM*, PI5P4Ka inh -4, G9a inh 16µM* and L3MBTL1 block -25%.
`CC(=O)C1=C(O)C(=O)N(Cc2ccco2)C1c1ccc(F)cc1` (stereo not given) gave HP1b binding inh 25%, JMJD2A Tudor -19%, BAZ2B inh -15%, G9a inh inconclusive and L3MBTL1 block -1%.
CC(C)c1ccc(C2=NC(c3ccncc3)=Nc3ccc(F)cc3N2)cc1 was read as HP1b binding inh -3%, JMJD2A Tudor inconclusive, BAZ2B inh inconclusive and G9a inh -34%[59 µM].
Cc1ccc(SCCCCN2CCOCC2)cc1 was read as HP1b binding inh 26%, JMJD2A Tudor -19%, BAZ2B inh -5%, PI5P4Ka inh 0, G9a inh -27% and L3MBTL1 block 2%.
Screening O=C(Nc1ncccc1O)c1ccc2c(c1)OCCO2 returned HP1b binding inh 5%, JMJD2A Tudor 25µM*, BAZ2B inh 79µM*, PI5P4Ka inh -9, G9a inh 50µM* and L3MBTL1 block -21%.
COc1cccc(NS(=O)(=O)c2ccc(NC(C)=O)cc2)c1 was read as HP1b binding inh 23%, JMJD2A Tudor -3%, BAZ2B inh -4%, G9a inh -41%[59 µM] and L3MBTL1 block -7%.
`Cc1cccc(C(=O)Oc2ccc(/C=N/O)cc2)c1` gave HP1b binding inh 51%, JMJD2A Tudor -1%, BAZ2B inh -5%, G9a inh 10µM* and L3MBTL1 block -3%.
For CCN1/C(=C2/SC(=S)N(C)C2=O)C=Cc2cc(C)ccc21 the results were HP1b binding inh 8%, JMJD2A Tudor -23% and PI5P4Ka inh 4.
CCC(=O)Nc1ccccc1-c1nc2ccccc2n(CC(=O)c2ccc(Cl)cc2)c1=O was read as HP1b binding inh 28%, JMJD2A Tudor -16%, BAZ2B inh inconclusive and G9a inh inconclusive.
CCOC(=O)C(=O)N1CCN(c2cc3c(cc2[N+](=O)[O-])n(C)c(=O)n3C)CC1 was read as HP1b binding inh 33%, JMJD2A Tudor -7%, BAZ2B inh 50µM*, PI5P4Ka inh -1, G9a inh -5% and L3MBTL1 block 5%.
Screening CCCCCc1cc(=O)oc2c(C(CCN(CC)CC)c3cc(OC)c(OC)c(OC)c3)c(OC)cc(OC)c12 (stereo not given) returned HP1b binding inh 12%, JMJD2A Tudor inconclusive, BAZ2B inh -31%, PI5P4Ka inh 2 and G9a inh 10%[59 µM].
COc1ccc(CCNC(=O)c2ccc(CNS(=O)(=O)c3cc(C)ccc3C)cc2)cc1OC was read as HP1b binding inh 5%, JMJD2A Tudor -21%, BAZ2B inh -6%, PI5P4Ka inh 1 and G9a inh 22µM*.
`CCC(CO)Oc1cc(NCc2ccccn2)c2ncn(C(C)C)c2c1` (stereo not given) gave HP1b binding inh 30%, JMJD2A Tudor inconclusive, PI5P4Ka inh -2 and L3MBTL1 block -24%.
For CCC1CN(C(=O)N2CCC(C(=O)NCCc3cc(OC)ccc3OC)CC2)c2ccccc2O1 (stereo not given) the results were HP1b binding inh -8%, JMJD2A Tudor inconclusive, BAZ2B inh -10% and G9a inh -5%[59 µM].
`Cc1c(CNC(C)CCc2ccccc2)c(C(=O)O)c(C)n1Cc1ccc(F)cc1Cl` (stereo not given) gave HP1b binding inh 26%, JMJD2A Tudor -22%, BAZ2B inh -23% and G9a inh -1%[59 µM].
`CCC1(c2ccc(Cl)cc2)NC(=S)N(c2ccccc2)N1` (stereo not given) gave HP1b binding inh 23%, JMJD2A Tudor -30%, BAZ2B inh -38%, PI5P4Ka inh 3, G9a inh 13µM* and L3MBTL1 block -2%.
